Consider 40 compounds from PubChem BioAssay (NCATS).

Results filed as inconclusive are left out. Active and inactive are the calls of the source. The call rests on the fitted dose curve; in most records, active means well fitted cell-killing curve with a large enough effect; inconclusive means small, poorly fitted or top-dose-only effect, or effect the other way; inactive means no such curve, though single readings can be large or run the other way.
Potency means the concentration at half of the fitted maximal effect.

The assay can be described thus: qHTS of pediatric cancer cell lines to identify multiple opportunities for drug repurposing: Confirmatory screen for Saos-2 cells (AID 1347127). Further: nearly all actives have a fitted effect of over 60% in size. As to conditions: Saos-2 osteosarcoma cell viability; series mostly up to 45.9 µM; activity change, negative = cytotoxic: at the top concentration. The source says: Drug repurposing or repositioning has been offered as a strategy for drug development in oncology programs. This approach has special potential for childhood cancers and other rare or orphan diseases, where the expected return on new drug development has been a disincentive to pharmaceuticals.
In this project we exploit the poly-pharmacology of drugs to discover new indications via phenotypic screening of a panel of 19 well-characterized cell lines derived from solid tumors seen in children and adolescents. The goal is to identify approved drugs with previously unrecognized anticancer properties that has the potential to reveal new mechanisms and biological processes involved in carcinogenesis or drug resistance. We employed a titration-based paradigm (quantitative high-throughput screening or qHTS), where all compounds were tested at multiple concentrations for their effect on cell viability. Concentration-response curves (CRCs) were derived directly from the primary screen, and both potency and efficacy values were used to identify compounds with robust bioactivity profiles. We screened the NIH Chemical Genomics Center (NCGC) Pharmaceutical Collection (NPC) and Mechanism Interrogation Plate (MIPE) small molecule collections of approved and investigational compounds against these cell lines; and measured metabolically active cells after 48 hours of compound treatment as a proxy for cell viability.
Assay Submitter: Nathalia J. Martinez, National Center for Advancing Translational Sciences, National Institutes of Health, Rockville, MD, USA; email: natalia.martinez@nih.gov
[1] Shen, M et al. Quantitative high-throughput phenotypic screening of pediatric cancer cell lines identifies multiple opportunities for drug repurposing. Oncotarget 2017 Dec 19;9(4):4758-4772. PMID 29435139.
The cells were obtained from University of North Carolina (UNC), Pediatric Preclinical Testing Program (PPT), and Coriell Institute (CI).
qHTS cell viability assay:
Cells were assayed in growth media at a density of 500-1,000 cells/well. Five microliters of cells were dispensed into 1,536-well, white, solid-bottom, TC-treated plates (Greiner Bio One) using a multidrop dispenser and incubated at 37 degrees C, 5% CO2, under a humidified atmosphere for 5 hours. Twenty-three nanoliters of compounds and controls (neutral control DMSO or positive control bortezomib at final concentration of 2.3 µM) were subsequently transferred by Kalypsys pintool. For primary screens, the MIPE collection was tested at 11-point dilutions (final concentrations range from 0.78 nM to 46 µM) and the NPC collection at 8-point dilutions (final concentrations range from 0.59 nM to 46 µM). Compounds tested in follow-up screens were assayed at 11-point dilutions. Cells were incubated for 48 hours, followed by addition of 3 µL of CellTiter-Glo (Promega). After a 15 min incubation at room temperature, samples were analyzed for luminescence intensity using a ViewLux High-throughput CCD imager equipped with clear filters.
For orientation: In qHTS, concentration-response curves come from the screen itself.
Turning to `CC1(C)O[C@@H]2C[C@H]3[C@@H]4CCC5=CC(=O)C=C[C@]5(C)[C@@H]4[C@@H](O)C[C@]3(C)[C@]2(C(=O)CO)O1`, the compound was classed as inactive.

Regarding `CCN(CC)CCNC(=O)c1c(C)[nH]c(C=C2C(=O)Nc3ccc(F)cc32)c1C`, the Potency is 26900 nM (active).

Consider `CC(=O)SCC(Cc1ccccc1)C(=O)NCC(=O)OCc1ccccc1` (stereo not given), for which the “activity change, negative = cytotoxic” value was 18.6% (inactive).

As to `CCN(CC)Cc1ccc2cc(COC(=O)Nc3ccc(C(=O)NO)cc3)ccc2c1`, the “activity change, negative = cytotoxic” value is 9.75% (inactive).

`N#Cc1c(NC(=O)c2cccc3ccccc23)sc2c1CCCC2`: the Potency was 261 nM (active).

Regarding `CN(CC(=O)N(Cc1ccc(C2CCCCC2)cc1)c1ccc(C(=O)O)c(O)c1)S(=O)(=O)c1c(F)c(F)c(F)c(F)c1F`, the Potency is 26100 nM (active).

Turning to `COc1cc2ncnc(Nc3cccc(Br)c3)c2cc1OC`, the “activity change, negative = cytotoxic” value is -24.4% (inactive).

On to `Cn1cnc(=N)c2[nH]cnc21`, for which the call was inactive.

In the case of `COc1ccc2c(c1OC)C(=O)OC2[C@H]1c2c(cc3c(c2OC)OCO3)CCN1C` (stereo not given in full), the “activity change, negative = cytotoxic” value is -9.7% (inactive).

Take `CC(C)N1[N]C(=C2C=c3cc(O)ccc3=N2)c2c(N)ncnc21`: the Potency is 10400 nM (active).

For `Cc1cnc(Nc2ccc(CN3CCOCC3)cc2)nc1Nc1cccc(S(=O)(=O)NC(C)(C)C)c1`, the Potency was 9270 nM (active).

Regarding `CC(C=CC1=C(C)CCCC1(C)C)=CC=CC(C)=CC(=O)Nc1ccc(O)cc1`, the Potency was 38000 nM (active).

In the case of `Cc1nc(NC(=O)N2CCC[C@@H]2C(N)=O)sc1-c1ccnc(C(C)(C)C(F)(F)F)c1`, the Potency was 5850 nM (active).

Take `CC[C@@]1([C@@H]2O[C@@H]([C@H]3O[C@@](O)(CO)[C@H](C)C[C@H]3C)C[C@H]2C)CC[C@H]([C@]2(C)CC[C@]3(C[C@H](O)[C@@H](C)[C@@H]([C@@H](C)[C@@H](OC)[C@H](C)C(=O)O)O3)O2)O1`: the Potency is 723 nM (active).

On to `O=C(NCc1ccccc1)[C@H](Cc1ccccc1)NC(=O)[C@@H]1O[C@@H]1C(=O)NCCc1ccc(O)cc1`, for which the “activity change, negative = cytotoxic” value was -8.73% (inactive).

With `COc1ccc(Nc2cc(-c3cnc(N)nc3)nc(N3CCOCC3)n2)cn1`, the Potency was 3290 nM (active).

As to `Cc1ncc(-c2ccnc(Nc3ccc(S(C)(=O)=O)cc3)n2)n1C(C)C`, the Potency was 3690 nM (active).

Turning to `Oc1cc(-c2nc(-c3ccccc3)[nH]c2-c2ccncc2)ccc1Cl`, the Potency was 2610 nM (active).

With `CCCCC(=O)O[C@]1(C(=O)CO)[C@@H](C)C[C@H]2[C@@H]3CCC4=CC(=O)C=C[C@]4(C)[C@@]3(F)[C@@H](O)C[C@@]21C`, the “activity change, negative = cytotoxic” value was 7.54% (inactive).

As for `O=C(C=CC#Cc1cccc(NS(=O)(=O)c2ccccc2)c1)NO`, the Potency is 2930 nM (active).

Take `C[C@H]1[C@@H](OC(=O)CCC(=O)O)O[C@@H]2O[C@@]3(C)CC[C@@H]4[C@H](C)CC[C@@H]1[C@@]24OO3`: the Potency was 1310 nM (active).

`CS(=O)(=O)N1CCc2c(-c3cnc(N)nc3)nc(N3CCOCC3)nc21`: the Potency was 2330 nM (active).

As for `CC(=O)[C@]1(O)Cc2c(O)c3c(c(O)c2[C@@H](O[C@H]2C[C@H](N)[C@@H](O)[C@H](C)O2)C1)C(=O)c1ccccc1C3=O`, the “activity change, negative = cytotoxic” value was -25.9% (inactive).

For the compound `CC(C=CC(=O)NO)=C[C@@H](C)C(=O)c1ccc(N(C)C)cc1`, the Potency was 1850 nM (active).

As for `COc1cc(C=CC(=O)CC(=O)C=Cc2ccc(O)c(OC)c2)ccc1O`, the Potency is 33900 nM (active).

Take `FC(F)c1nc2ccccc2n1-c1nc(N2CCOCC2)nc(N2CCOCC2)n1`: the Potency is 827 nM (active).

Take `N#Cc1c(C2CCNCC2)cc(-c2c(O)cccc2OCC2CC2)nc1N`: the “activity change, negative = cytotoxic” value is -7.21% (inactive).

`N#CNC(=NCCCCCCOc1ccc(Cl)cc1)Nc1ccncc1`: the Potency was 20800 nM (active).

With `COC(=O)C=CC(=O)OC`, the “activity change, negative = cytotoxic” value is 10.8% (inactive).

Turning to `COc1cc(O)c2c(c1)C1OC1C[C@H](O)[C@H](O)C(=O)C=CC[C@H](C)OC2=O` (stereo not given in full), the Potency was 9270 nM (active).

`CC(C)C[C@H](NC(=O)CNC(=O)c1cc(Cl)ccc1Cl)B1OC(=O)CC(CC(=O)O)(C(=O)O)O1` (stereo not given in full): the Potency is 4650 nM (active).

`O=C(C=CC=Cc1ccc2c(c1)OCO2)N1CCCCC1`: the “activity change, negative = cytotoxic” value is 1.22% (inactive).

As for `O=C1NC(=O)C(=Cc2ccc3nccc(-c4ccncc4)c3c2)S1`, the Potency was 2930 nM (active).

For the compound `CC(=O)NCC(=O)N1[C@H]2CC[C@H]1c1cc(Nc3ncc(C(F)(F)F)c(NC4CCC4)n3)ccc12`, the Potency is 585 nM (active).

With `C=C1C(=CC=C2CCC[C@]3(C)[C@@H]([C@H](C)CCCC(C)(C)O)CC[C@@H]23)C[C@@H](O)C[C@@H]1O`, the “activity change, negative = cytotoxic” value was -1.71% (inactive).

As for `CS[C@H]1SC[C@@H]2C(=O)N(C)[C@H](C(C)C)C(=O)OC[C@H](NC(=O)c3cnc4ccccc4n3)C(=O)N[C@H](C)C(=O)N(C)[C@@H]1C(=O)N(C)[C@H](C(C)C)C(=O)OC[C@H](NC(=O)c1cnc3ccccc3n1)C(=O)N[C@H](C)C(=O)N2C`, the “activity change, negative = cytotoxic” value was 19.4% (inactive).

Regarding `CCS(=O)(=O)Nc1ccc2[nH]c(O)c(C(=Nc3ccc(CN4CCCCC4)cc3)c3ccccc3)c2c1`, the Potency is 737 nM (active).

`COC1=C2C[C@@H](C)C[C@H](OC)[C@@H](O)[C@@H](C)C=C(C)[C@H](OC(N)=O)[C@@H](OC)C=CC=C(C)C(=O)NC(=CC1=O)C2=O`: the Potency was 928 nM (active).

As for `C[C@@]12C(=O)OC(=O)[C@@]1(C)C1CCC2O1`, the Potency was 2610 nM (active).

`COc1cc([C@@H]2c3cc4c(cc3[C@@H](O[C@@H]3O[C@@H]5CO[C@@H](c6cccs6)O[C@@H]5[C@H](O)[C@@H]3O)[C@H]3COC(=O)[C@H]23)OCO4)cc(OC)c1O`: the “activity change, negative = cytotoxic” value was 33% (inactive).
